# From PubChem BioAssay (NCATS)
# Inconclusive results are not listed. A call without a number means that no potency is given here. Calls of active or inactive are those of the source. The call rests on the fitted dose curve; in most records, active means well fitted cell-killing curve with a large enough effect; inconclusive means small, poorly fitted or top-dose-only effect; inactive means no such curve, though single readings can be large or run the other way.
# Experiment: qHTS of pediatric cancer cell lines to identify multiple opportunities for drug repurposing: Primary screen for Rh41 cells (AID 1347108); further: nearly all actives have a fitted effect of over 70% in size
# Conditions: Rh41 rhabdomyosarcoma viability, CellTiter-Glo luminescence, 48 h; series mostly up to 46 µM
# From the text: Drug repurposing or repositioning has been offered as a strategy for drug development in oncology programs. This approach has special potential for childhood cancers and other rare or orphan diseases, where the expected return on new drug development has been a disincentive to pharmaceuticals. […] In this project we exploit the poly-pharmacology of drugs to discover new indications via phenotypic screening of a panel of 19 well-characterized cell lines derived from solid tumors seen in children and adolescents. The goal is to identify approved drugs with previously unrecognized anticancer properties that has the potential to reveal new mechanisms and biological processes involved in carcinogenesis or drug resistance. We employed a titration-based paradigm (quantitative high-throughput screening or qHTS), where all compounds were tested at multiple concentrations for their effect on cell viability. Concentration-response curves (CRCs) were derived directly from the primary screen, and both potency and efficacy values were used to identify compounds with robust bioactivity profiles. We screened the NIH Chemical Genomics Center (NCGC) Pharmaceutical Collection (NPC) and Mechanism Interrogation Plate (MIPE) small molecule collections of approved and investigational compounds against these cell lines; and measured metabolically active cells after 48 hours of compound treatment as a proxy for cell viability. […] Assay Submitter: Nathalia J. Martinez, National Center for Advancing Translational Sciences, National Institutes of Health, Rockville, MD, USA; email: natalia.martinez@nih.gov Shen, M et al. Quantitative high-throughput phenotypic screening of pediatric cancer cell lines identifies multiple opportunities for drug repurposing. Oncotarget 2017 Dec 19;9(4):4758-4772. PMID 29435139.
# The cells were obtained from University of North Carolina (UNC), Pediatric Preclinical Testing Program (PPT), and Coriell Institute (CI). qHTS cell viability assay: Cells were assayed in growth media at a density of 500-1,000 cells/well. Five microliters of cells were dispensed into 1,536-well, white, solid-bottom, TC-treated plates (Greiner Bio One) using a multidrop dispenser and incubated at 37 degrees C, 5% CO2, under a humidified atmosphere for 5 hours. Twenty-three nanoliters of compounds and controls (neutral control DMSO or positive control bortezomib at final concentration of 2.3 µM) were subsequently transferred by Kalypsys pintool. For primary screens, the MIPE collection was tested at 11-point dilutions (final concentrations range from 0.78 nM to 46 µM) and the NPC collection at 8-point dilutions (final concentrations range from 0.59 nM to 46 µM). Compounds tested in follow-up screens were assayed at 11-point dilutions. Cells were incubated for 48 hours, followed by addition of 3 µL of CellTiter-Glo (Promega). After a 15 min incubation at room temperature, samples were analyzed for luminescence intensity using a ViewLux High-throughput CCD imager equipped with clear filters.
# Potency means the concentration at half of the fitted maximal effect.
row,SMILES,Potency
1,Cn1cnc(=N)c2[nH]cnc21,469 nM (active)
2,C=C1C[C@@]2(O)O[C@@]3(C[C@H]2C(C)C)[C@H](C)CC[C@H]13,inactive
3,OCCN1C[C@H](O)[C@@H](O)[C@H](O)[C@@H]1CO,inactive
4,COc1cc(C)c(Sc2cnc(NC(=O)c3ccc(CNC(C)C(C)(C)C)cc3)s2)cc1C(=O)N1CCN(C(C)=O)CC1 (stereo not given),7430 nM (active)
5,Cn1cnc2c(F)c(Nc3ccc(Br)cc3F)c(C(=O)NOCCO)cc21,inactive
6,Cn1cc(C[C@@H](N)C(=O)O)c2ccccc21,inactive
7,OCC(O)C(O)C(O)CO (stereo not given),inactive
8,Cc1noc(-c2ccc(CSCCC(=O)O)cc2)c1NC(=O)OC(C)c1ccccc1Cl (stereo not given),inactive
9,COc1cccc2c1C(=O)c1c(O)c3c(c(O)c1C2=O)C[C@@](O)(C(=O)CO)C[C@H]3O[C@H]1C[C@H](N)[C@H](O)[C@H](C)O1,743 nM (active)
10,CNC(=O)Nc1ccc(-c2nc(N3CC4CCC(C3)O4)c3cnn(C4CCC5(CC4)OCCO5)c3n2)cc1,41.8 nM (active)
11,O=C1c2c(O)cccc2[C@@H]([C@@H]2O[C@H](CO)[C@@H](O)[C@H](O)[C@H]2O)c2cc(CO)cc(O)c21,inactive
12,CC(C)(C)c1nc2c3cc[nH]c(=O)c3c3cc(F)ccc3c2[nH]1,inactive
13,c1ccc2c(Oc3nc(Nc4ccc(N5CCOCC5)cc4)c4ncn(C5CCCCC5)c4n3)cccc2c1,inactive
14,Nc1nc(=O)n([C@H]2C[C@H](O)[C@@H](CO)O2)cc1F,inactive
15,CC[C@H]1OC(=O)[C@H](C)[C@@H](O[C@H]2C[C@@](C)(OC)[C@@H](O)[C@H](C)O2)[C@H](C)[C@@H](O[C@@H]2O[C@H](C)C[C@H](N(C)C)[C@@H]2O)[C@](C)(OC)C[C@@H](C)C(=O)[C@H](C)[C@@H](O)[C@]1(C)O,inactive
16,COc1cccc2c1C(=O)c1c(O)c3c(c(O)c1C2=O)C[C@@](O)(C(=O)CO)C[C@@H]3O[C@H]1C[C@H](N)[C@@H](O)[C@H](C)O1,662 nM (active)
17,COc1cc(C(=O)NC2CCN(C)CC2)ccc1Nc1ncc2c(n1)N(C1CCCC1)CCC(=O)N2C(C)C,14800 nM (active)
18,O=C(c1ccc(F)cc1)N1CCC[C@H](c2nc(-c3ccc(F)cc3)no2)C1,inactive
19,CN(C)c1ccc(C(=O)NCCCCCCC(=O)NO)cc1,935 nM (active)
20,C[C@@H](NCc1cc2ccccc2[nH]1)c1cccc2ccccc12,inactive

row,SMILES,Potency
1,COc1cc(C[C@@H](CO)[C@H](CO)Cc2ccc(O)c(OC)c2)ccc1O,935 nM (active)
2,CC(C)(N)c1ccc(-c2nc3ccccc3nc2-c2ccccc2)cc1,10500 nM (active)
3,C[C@@]12C[C@@]3(O)O[C@@H](O1)[C@]1(COC(=O)c4ccccc4)[C@@H]3C[C@@]12O[C@@H]1O[C@H](CO)[C@@H](O)[C@H](O)[C@@H]1O,inactive
4,O=C(Nc1cccc(Nc2ncc(Br)c(NCCc3cnc[nH]3)n2)c1)N1CCCC1,9350 nM (active)
5,CNC(=O)c1cccc(-c2ccc3c(N4CCOC[C@H]4C)nc(N4CCOC[C@H]4C)nc3n2)c1,118 nM (active)
6,O=C(C=CC=Cc1ccc2c(c1)OCO2)N1CCCCC1,inactive
7,C[C@@H]1C(=O)O[C@H]2CC34[C@H]5C[C@@H](C(C)(C)C)C36[C@H](OC(=O)[C@@H]6O)O[C@@]4(C(=O)O5)[C@]21O (stereo not given in full),inactive
8,CC(=O)OCC(=O)[C@@]12N=C(C)O[C@H]1C[C@H]1[C@@H]3CCC4=CC(=O)C=C[C@]4(C)[C@@H]3[C@@H](O)C[C@@]12C,inactive
9,c1cncc(CN2CCC(n3ncc4c(N5CCOCC5)nc(-c5ccc6[nH]ccc6c5)nc43)CC2)c1,3320 nM (active)
10,CCCc1nc(C(C)(C)O)c(C(=O)O)n1Cc1ccc(-c2ccccc2-c2nn[nH]n2)cc1,inactive
11,CON=C(C(=O)N[C@@H]1C(=O)N2C(C(=O)O)=C(CSC(=O)c3ccco3)CS[C@H]12)c1csc(N)n1,inactive
12,CN[C@H](CC(C)C)C(=O)N[C@H]1C(=O)N[C@@H](CC(N)=O)C(=O)N[C@@H]2C(=O)N[C@H]3C(=O)N[C@H](C(=O)N[C@H](C(=O)O)c4cc(O)cc(O)c4-c4cc3ccc4O)[C@H](O)c3ccc(c(Cl)c3)Oc3cc2cc(c3O[C@@H]2O[C@H](CO)[C@@H](O)[C@H](O)[C@@H]2O[C@H]2C[C@](C)(N)[C@H](O)[C@H](C)O2)Oc2ccc(cc2Cl)[C@H]1O,inactive
13,Cc1cnc(Nc2ccc(CN3CCOCC3)cc2)nc1Nc1cccc(S(=O)(=O)NC(C)(C)C)c1,3320 nM (active)
14,C=C(C)[C@@H]1CC[C@]2(C(=O)O)CC[C@]3(C)[C@H](CC[C@@H]4[C@@]5(C)CC[C@H](O)C(C)(C)[C@@H]5CC[C@]43C)[C@@H]12,inactive
15,CCc1cnn2c(NCc3ccc[n+]([O-])c3)cc(N3CCCC[C@@H]3CCO)nc12,74.3 nM (active)
16,Cc1cc(Nc2ncc3c(n2)N(C)C(=O)N(c2cc(NC(=O)c4cccc(C(F)(F)F)c4)ccc2C)C3)n(C)n1,743 nM (active)
17,O=C1NC(O)CCN1[C@@H]1O[C@H](CO)[C@H](O)[C@H]1O (stereo not given in full),inactive
18,NC(=O)Nc1cc(-c2ccc(CN3CCOCC3)cc2)sc1C(N)=O,7430 nM (active)
19,CCCCCCCCc1ccc(CCC(N)(CO)CO)cc1,18700 nM (active)
20,O=c1[nH]c(=O)n([C@H]2C[C@@H](O)[C@@H](CO)O2)cc1C=CBr,inactive
